Results taken from PubChem BioAssay (NCATS).
Values joined by “and” are separate entries in the source; they are usually repeats but may differ in a detail not shown here. Equal entries are not always repeated. Results filed as inconclusive are left out. Some structures have more than one record in an assay (separate samples or runs), and their calls can disagree. Active and inactive are the calls of the source. Unless noted, calls follow the shape of the dose curve; as a rule, active = well fitted curve in the direction sought with a large enough effect; inconclusive = small, poorly fitted or top-dose-only effect, or another doubt; inactive = no such curve, though single readings can be large; an effect the other way counts as inactive or inconclusive.

Legend:
[1] = Cell Viability - N2a (AID 540); settings: N2a mouse neuroblastoma cell viability; activity change, negative = cytotoxicity: at 92.2 µM (top of the series);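 also: cells exposed to compound for 40 h at 37 °C; plate controls were DMSO alone for no effect and tamoxifen control for full effect; nearly all actives have a fitted effect of over 45% in size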
In short: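 Cytotoxicity was scored as loss of cellular ATP in N2a cells, a mouse neuroblastoma line. Compounds are applied in a qHTS concentration series for 40 hr at 37 °C.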

[2] = Cell Viability - H-4-II-E (AID 543);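 also: cells exposed to compound for 40 hours; nearly all actives have a fitted effect of over 35% in size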; also: potency is read from the fitted curve at half-maximal effect
In short: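 Cells seeded at 1500 per well and rested 5 hr; compounds added; 40 hr incubation at 37 °C; CellTiter-Glo added, 20 min at room temperature; luminescence read. Hill-equation fits gave AC50.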

[3] = Cellular Toxicity (caspase-3) Jurkat (AID 655); settings: Jurkat caspase-3 activation, luminescence; caspase-3 activation: at 92.2 µM (top of the series), DMSO = 0%, tamoxifen = 100%;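 also: cells exposed to compound for 16 h at 37 °C before reading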
In short: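 Luminescent Caspase-Glo 3/7 read-out (20 min, room temperature) after 16 h compound treatment at 37 C of 5000 Jurkat cells per well. AC50 derived by Hill-equation fitting, scaled between DMSO basal and 100 uM tamoxifen stimulation.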

[4] = Cellular Toxicity (caspase-3) BJ (AID 658); settings: Potency: caspase-3 activation;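 also: cells exposed to compound for 16 hours; 0% = DMSO basal and 100% = 10 µM staurosporine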
In short: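 qHTS, BJ fibroblasts, 1000 cells/well; 5 hr preincubation, 16 hr compound, 37 °C; Caspase-Glo 3/7 reagent, 1 hr RT; luminescence. DMSO = 0%, 10 uM staurosporine = 100%. Hill-equation AC50.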

[5] = Cellular Toxicity (caspase-3) Hek293 (AID 664); settings: HEK293 caspase-3 activation, DMSO = 0%, 100 µM tamoxifen = 100%; at 92.2 µM (top of the series);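 also: cells exposed to compound for 16 h at 37 °C before readout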
In short: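 qHTS, HEK293 (human embryonic kidney), 16 h cpd exposure in complete medium. Caspase-3/7 activation = luminescence increase; normalized to DMSO/100 uM tamoxifen; Hill-fit AC50.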

[6] = MultiTox-Fluor Cytotoxicity Assay - LYMP1-001 - Live Cells (AID 947); also: potency is read from the fitted curve at half-maximal effect;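 as to activity change, negative = cytotoxicity: 0% = DMSO only and full inhibition = tetraoctylammonium bromide control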
[7] = Cell Viability - LYMP2-017 (AID 972);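 also: cells exposed to compound for 24 hours at 37 °C; nearly all actives have a fitted effect of over 55% in size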; also: potency is read from the fitted curve at half-maximal effect; as to activity change, negative = cytotoxicity: % is scaled to controls: 0 for no effect and ±100 for the full control effect
In short: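 Cytotoxicity is scored as a concentration-dependent drop in cellular ATP in a human lymphoblastoid line after 24 hr treatment at 37 C. Values are AC50s from Hill-equation modelling.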

[8] = Cell Viability - LYMP2-020 (AID 986);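 also: cells exposed to compound for 24 h at 37 °C; nearly all actives have a fitted effect of over 55% in size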; also: potency is read from the fitted curve at half-maximal effect
In short: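 Seed 2500 cells per well and incubate 5 hr at 37 C. Add compounds at a concentration series and incubate 24 hr at 37 C. Add CellTiter-Glo, wait 30 min at RT, read luminescence, and fit a Hill curve for AC50.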

[9] = molecular target: Estrogen receptor (Homo sapiens) (UniProt P03372); test: qHTS assay for small molecule agonists of estrogen receptor alpha signaling (AID 588514; calls by dose curve; also: nearly all actives have a fitted effect of over 70% in size; also: potency is read from the fitted curve at half-maximal effect;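 as to activation: 0% = vehicle only and 100% = reference agonist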)
In short: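 Efficacy is expressed against 20 nM 17-beta-estradiol (100%) and DMSO basal (0%); EC50 from Hill equation. Assay: beta-lactamase reporter in ER-alpha-UAS-bla HEK 293 cells, 18 h compound incubation, CCF4 detection.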

[10] = molecular target: Bile acid receptor (Homo sapiens) (UniProt Q96RI1); test: qHTS assay for small molecule antagonists of farnesoid X receptor signaling (AID 588526; calls by dose curve; also: potency is read from the fitted curve at half-maximal effect)
In short: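 Antagonist mode: titrated compounds tested against chenodeoxycholic acid stimulation (normalized to 50 uM CDCA and DMSO) in GeneBLAzer HEK293T cells for 16 h. Beta-lactamase read by CCF4 fluorescence; IC50 from Hill fits.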

[11] = molecular target: Glucocorticoid receptor (Homo sapiens) (UniProt P04150); test: qHTS assay for small molecule antagonists of glucocorticoid receptor signaling (AID 588533; active = well fitted inhibition curve with a large enough effect in the signal ratio, with a control signal flat, not every such curve was filed as active; the % refers to the signal ratio;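 also: cells stimulated with 2 nM dexamethasone as agonist; % is scaled to controls: 0 for no effect and ±100 for the full control effect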)
In short: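 Antagonist-mode qHTS: compound titrations added to GRE-bla HeLa cells, then dexamethasone 2 nM final; 18 h, 37 C. CCF4 FRET fluorescence normalized to dexamethasone and DMSO; IC50 from Hill fit.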

[12] = molecular target: Peroxisome proliferator-activated receptor gamma (Homo sapiens) (UniProt P37231); test: qHTS assay for small molecule agonists of peroxisome proliferator-activated receptor gamma signaling (AID 588536; active = well fitted curve in the direction sought with a large enough effect in the signal ratio, with a control signal flat, not every such curve was filed as active; the % refers to the signal ratio;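 also: 0% = DMSO basal wells and 100% = rosiglitazone at 2 µM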)
In short: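 Using GeneBLAzer HEK293 cells, response was quantified by CCF4 fluorescence and normalized between basal DMSO (0%) and rosiglitazone 2 uM (100%); curves yielded half-maximal stimulation concentration and efficacy.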

[13] = Cell Viability - LYMP2-007 (AID 979);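 also: cells exposed to compound for 24 h before reading; nearly all actives have a fitted effect of over 60% in size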; also: potency is read from the fitted curve at half-maximal effect;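 as to activity change, negative = cytotoxicity: 0% = DMSO only and the negative end = 92 µM tetraoctylammonium bromide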
In short: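 Cells are seeded at 2500 per well and rested 5 hr. Compounds are then added over a concentration series for 24 hr at 37 C. CellTiter-Glo is added for 30 min at room temperature before luminescence reading.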

[14] = Cell Viability - LYMP2-018 (AID 985);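 also: compound exposure lasted 24 hr at 37 °C; nearly all actives have a fitted effect of over 50% in size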; also: potency is read from the fitted curve at half-maximal effect;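 as to activity change, negative = cytotoxicity: plate controls were DMSO only for no effect and tetraoctylammonium bromide at 92 µM for full effect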
In short: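 Seed 2500 lymphoblastoid cells per well, incubate 5 hr at 37 C, add compound and incubate 24 hr at 37 C, add CellTiter-Glo, wait 30 min at room temperature, then read luminescence.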

[15] = qHTS assay for small molecule antagonists of peroxisome proliferator-activated receptor delta signaling (AID 588535); settings: HEK293T PPARd-UAS-bla, beta-lactamase FRET ratio, 18 h; 460 nm channel;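 also: cells co-treated with a PPAR-delta agonist as stimulator during compound exposure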
In short: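 Fluorescence from CCF4-loaded GeneBLAzer PPAR-delta-UAS-bla HEK293T cells (2 hrs RT loading) quantified reporter inhibition after an 18 hr, 37 C compound exposure across a titration.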

[16] = molecular target: Retinoic acid receptor RXR-alpha (Homo sapiens) (UniProt P19793); test: qHTS assay for small molecule agonists of retinoid X receptor alpha signaling (AID 588544; calls by dose curve;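 also: 0% = DMSO basal wells and 100% = reference agonist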)
[17] = qHTS assay for cell viability of HEK293 cells (AID 743288); settings: ATP luminescence (CellTiter-Glo), 18 h; max response: stronger effect = lower value; also: nearly all actives have a fitted effect of over 50% in size; also: potency is read from the fitted curve at half-maximal effect; as to max response: % is scaled to controls: 0 for no effect and ±100 for the full control effect
In short: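 Readout is luciferase-coupled ATP content (CellTiter-Glo luminescence, 30 min room temperature) as a measure of metabolically competent cells. Parental HEK293 cells were plated 5 h or more before compound addition, then treated 18 h at 37 C.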

[18] = molecular target: Peroxisome proliferator-activated receptor gamma (Homo sapiens) (UniProt P37231); test: qHTS assay for small molecule antagonists of peroxisome proliferator-activated receptor gamma signaling (AID 588537; active = well fitted inhibition curve with a large enough effect in the signal ratio, with a control signal flat, not every such curve was filed as active; the % refers to the signal ratio; also: potency is read from the fitted curve at half-maximal effect)
In short: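 Fluorescence at 460 and 530 nm (405 nm excitation) reported beta-lactamase cleavage of CCF4 after 2 h room-temperature loading. HEK293 reporter cells in 1% charcoal/dextran-treated FBS had received compound and rosiglitazone for 16 h.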

Chain of Retinoic acid receptor RXR-alpha (Homo sapiens) (P19793 whole entry, looked up): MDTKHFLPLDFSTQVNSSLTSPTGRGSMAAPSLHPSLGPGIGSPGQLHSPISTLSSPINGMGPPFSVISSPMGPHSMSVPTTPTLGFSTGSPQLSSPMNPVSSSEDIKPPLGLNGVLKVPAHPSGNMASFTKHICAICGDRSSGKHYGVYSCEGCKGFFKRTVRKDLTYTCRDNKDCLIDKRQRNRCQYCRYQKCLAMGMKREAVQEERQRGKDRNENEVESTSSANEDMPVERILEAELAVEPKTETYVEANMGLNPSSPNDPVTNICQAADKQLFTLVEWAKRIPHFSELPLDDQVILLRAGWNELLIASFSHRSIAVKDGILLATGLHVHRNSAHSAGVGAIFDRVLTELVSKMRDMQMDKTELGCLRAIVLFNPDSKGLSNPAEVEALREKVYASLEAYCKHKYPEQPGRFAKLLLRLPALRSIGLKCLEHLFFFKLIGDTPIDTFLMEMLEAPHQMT
Chain of Peroxisome proliferator-activated receptor gamma (Homo sapiens) (P37231 whole entry, looked up): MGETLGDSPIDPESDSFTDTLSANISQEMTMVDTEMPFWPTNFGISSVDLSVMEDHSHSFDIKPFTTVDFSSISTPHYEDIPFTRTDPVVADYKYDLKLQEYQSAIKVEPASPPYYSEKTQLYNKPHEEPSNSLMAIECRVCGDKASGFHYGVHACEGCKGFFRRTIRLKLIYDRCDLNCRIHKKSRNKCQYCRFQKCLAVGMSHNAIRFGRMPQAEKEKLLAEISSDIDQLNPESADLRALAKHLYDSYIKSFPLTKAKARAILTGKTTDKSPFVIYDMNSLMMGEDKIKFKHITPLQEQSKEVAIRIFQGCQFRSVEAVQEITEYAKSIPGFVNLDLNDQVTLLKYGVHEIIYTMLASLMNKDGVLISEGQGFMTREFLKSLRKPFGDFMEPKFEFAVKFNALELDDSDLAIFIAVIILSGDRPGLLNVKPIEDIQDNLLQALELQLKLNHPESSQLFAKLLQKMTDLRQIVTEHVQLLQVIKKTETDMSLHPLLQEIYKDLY
Chain of Bile acid receptor (Homo sapiens) (Q96RI1 whole entry, looked up): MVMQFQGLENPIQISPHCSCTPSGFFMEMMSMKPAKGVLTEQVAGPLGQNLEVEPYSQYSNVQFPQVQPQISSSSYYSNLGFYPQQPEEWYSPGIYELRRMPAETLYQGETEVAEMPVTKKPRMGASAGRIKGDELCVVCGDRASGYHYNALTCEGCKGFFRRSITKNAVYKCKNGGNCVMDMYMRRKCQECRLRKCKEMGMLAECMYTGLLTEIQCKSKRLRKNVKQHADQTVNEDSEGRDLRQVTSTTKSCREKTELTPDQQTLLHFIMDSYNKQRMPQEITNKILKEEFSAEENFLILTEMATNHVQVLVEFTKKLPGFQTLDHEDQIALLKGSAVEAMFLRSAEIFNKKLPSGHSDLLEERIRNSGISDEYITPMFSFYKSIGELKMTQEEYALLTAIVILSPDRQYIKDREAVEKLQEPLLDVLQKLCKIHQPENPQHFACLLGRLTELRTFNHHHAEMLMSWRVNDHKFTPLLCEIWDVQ
Chain of Glucocorticoid receptor (Homo sapiens) (P04150 whole entry, looked up): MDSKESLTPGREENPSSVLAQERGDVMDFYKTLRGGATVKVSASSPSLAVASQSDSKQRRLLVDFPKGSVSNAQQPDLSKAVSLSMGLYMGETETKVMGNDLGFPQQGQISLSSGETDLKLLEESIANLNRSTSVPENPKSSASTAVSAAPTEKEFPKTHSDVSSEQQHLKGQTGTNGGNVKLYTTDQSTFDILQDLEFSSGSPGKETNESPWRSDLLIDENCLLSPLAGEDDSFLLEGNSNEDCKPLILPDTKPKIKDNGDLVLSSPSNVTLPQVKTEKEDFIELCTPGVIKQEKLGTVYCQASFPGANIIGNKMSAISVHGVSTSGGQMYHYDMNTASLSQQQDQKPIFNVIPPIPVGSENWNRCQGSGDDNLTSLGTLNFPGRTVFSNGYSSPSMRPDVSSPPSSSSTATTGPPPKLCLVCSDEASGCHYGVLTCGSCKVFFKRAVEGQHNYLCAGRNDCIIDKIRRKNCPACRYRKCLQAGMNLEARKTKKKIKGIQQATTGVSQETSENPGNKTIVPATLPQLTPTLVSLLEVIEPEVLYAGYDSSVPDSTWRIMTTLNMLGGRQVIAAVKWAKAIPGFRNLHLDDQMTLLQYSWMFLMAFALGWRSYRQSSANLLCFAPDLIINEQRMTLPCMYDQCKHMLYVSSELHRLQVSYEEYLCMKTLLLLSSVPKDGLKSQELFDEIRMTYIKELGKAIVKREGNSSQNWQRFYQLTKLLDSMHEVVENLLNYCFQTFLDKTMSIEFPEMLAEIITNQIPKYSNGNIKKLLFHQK
Chain of Estrogen receptor (Homo sapiens) (P03372 whole entry, looked up): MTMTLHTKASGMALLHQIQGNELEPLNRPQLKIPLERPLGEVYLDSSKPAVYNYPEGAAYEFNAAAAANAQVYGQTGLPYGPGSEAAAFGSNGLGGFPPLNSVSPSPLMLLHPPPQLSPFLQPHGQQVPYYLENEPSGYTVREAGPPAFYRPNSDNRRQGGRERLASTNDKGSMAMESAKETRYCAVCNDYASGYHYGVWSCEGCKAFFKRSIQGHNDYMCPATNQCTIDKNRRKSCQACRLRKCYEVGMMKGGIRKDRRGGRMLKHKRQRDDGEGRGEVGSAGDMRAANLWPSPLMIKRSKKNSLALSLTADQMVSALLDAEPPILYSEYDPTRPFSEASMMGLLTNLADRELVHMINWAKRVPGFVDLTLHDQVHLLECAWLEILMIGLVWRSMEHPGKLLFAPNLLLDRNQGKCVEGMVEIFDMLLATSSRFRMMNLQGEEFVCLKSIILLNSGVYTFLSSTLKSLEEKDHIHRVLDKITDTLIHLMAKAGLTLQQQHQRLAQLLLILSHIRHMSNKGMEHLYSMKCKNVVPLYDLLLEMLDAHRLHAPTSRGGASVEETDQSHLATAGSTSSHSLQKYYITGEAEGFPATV

Nc1cnn([C@@H]2O[C@H](CO)[C@@H](O)[C@H]2O)c(=O)n1
active: Potency [10] 25.1 µM
inactive: activity change, negative = cytotoxicity [1] 8.82% | Potency [2] | Potency [3] | Potency [4] | caspase-3 activation [5] -2.69% | Potency [6] | Potency [7] | Potency [8] | Potency [9] | Potency [11] | outcome [12]

O=C1OC(=O)c2ccccc21
-31.3%: max response [15]
inactive: Potency [2] | Potency [13] | Potency [14] | Potency [8] | Potency [9] | Potency [10] | Potency [11] | outcome [12] | Potency [16] | max response [17] -11.3%

CC(=O)Nc1cccc(C)c1
-12.4%: max response [15]
inactive: activity change, negative = cytotoxicity [1] -6.73% | Potency [2] | Potency [4] | caspase-3 activation [5] -2.37% | Potency [9] | Potency [11] | outcome [12] | Potency [18] | max response [17] 2.07%

O=C=Nc1ccc(Cl)c(Cl)c1
inactive: Potency [4] | caspase-3 activation [5] 9.15% | Potency [9]

C=CC(C)(O)CCCC(C)CCCC(C)CCCC(C)C (centres undefined)
4.15%: max response [15]
inactive: Potency [2] | Potency [3] | Potency [4] | caspase-3 activation [5] 1.05% | Potency [6] | Potency [7] | Potency [8] | Potency [9] | outcome [12] | Potency [18] | Potency [16] | max response [17] -8.32%

CC(/C=C/C=C(C)/C=C/C(=O)O)=C\C=C\C=C(C)\C=C\C=C(C)\C=C\C(=O)O
inactive: Potency [2] | caspase-3 activation [5] -7.2% | Potency [7] | Potency [13] | Potency [9] | Potency [10] | Potency [11] | max response [17] -0.748%

Brc1cc(Br)c(Oc2cc(Br)c(Br)cc2Br)cc1Br
inactive: Potency [3] | Potency [4] | Potency [6] | Potency [13] | Potency [14] | max response [17] -23.2%

c1ccc(Nc2cccc3ccccc23)cc1
27.2% and -10.4%: max response [15]
inactive: Potency [2] | Potency [4] | Potency [6] | Potency [13] | max response [17] -6.95% and -18%

Cc1ccccc1OCC1CO1 (centres undefined)
inactive: Potency [2] | Potency [3] | Potency [4] | caspase-3 activation [5] 0.226% | Potency [8] | Potency [9] | Potency [10] | Potency [11] | outcome [12] | Potency [16] | max response [17] -12.7%

c1cc2c3c(c1)ccc1cccc(c13)C2
4.88%: max response [15]
inactive: Potency [3] | Potency [4] | Potency [6] | Potency [7] | Potency [8] | Potency [16]

Oc1cc2c(cc1O)[C@H]1c3ccc(O)c(O)c3OC[C@@]1(O)C2
inactive: Potency [3] | Potency [9] | outcome [12] | Potency [16] | max response [17] -28.5%
active: activity change, negative = cytotoxicity [1] -91.8% | Potency [6] 50.1 µM | Potency [14] 31.6 µM | Potency [8] 39.8 µM

Cc1c(C(=O)O)c(O)cc2c1C(=O)c1c(O)c([C@H]3O[C@H](CO)[C@@H](O)[C@H](O)[C@H]3O)c(O)c(O)c1C2=O
inactive: Potency [4] | caspase-3 activation [5] -3.17% | Potency [6] | Potency [8] | Potency [9] | Potency [10] | Potency [11] | outcome [12]
28.9%: max response [15]

Nc1ccc(N)c(Cl)c1
-6.58%: max response [15]
inactive: Potency [3] | Potency [7] | Potency [13] | Potency [14] | Potency [9] | max response [17] -4.85%

CN(C)c1ccc(C(=N)c2ccc(N(C)C)cc2)cc1
active: Potency [2] 12.6 µM | Potency [8] 39.8 µM | Potency [18] 14.1 µM
inactive: Potency [11]

C/C=C/C=C/C=O
inactive: Potency [3] | Potency [6] | Potency [9] | Potency [18]
active: Potency [7] 31.6 µM | Potency [14] 39.8 µM | Potency [8] 31.6 µM
13.6%: max response [15]

Cc1ccc(S(N)(=O)=O)cc1
10.9% and 2.08%: max response [15]
inactive: Potency [2] | Potency [3] | Potency [4] | caspase-3 activation [5] -1.71% | Potency [14] | Potency [8] | Potency [10] | Potency [11] | outcome [12] | Potency [18] | Potency [16] | max response [17] -5.31% and -1.83%

Cc1ccc(O)c(N)c1
-35.8%: max response [15]
active: Potency [13] 50.1 µM | Potency [8] 50.1 µM
inactive: Potency [3] | Potency [4] | caspase-3 activation [5] 1.75% | Potency [9] | Potency [10] | Potency [16] | max response [17] -7.01%

Cc1c2ccccc2c(C)c2c1ccc1ccccc12
inactive: activity change, negative = cytotoxicity [1] -25% | Potency [3] | Potency [4] | caspase-3 activation [5] 2.33% | Potency [6] | Potency [13] | Potency [14] | Potency [8] | Potency [10] | max response [17] -28%
active: Potency [9] 4.47 µM and 15.8 µM | Potency [17] 44.7 µM
